Measured values as given in PubChem BioAssay (EPA / NIEHS).
Inconclusive results are not listed. More than one record can exist for a structure, and the calls need not agree. Calls of active or inactive are those of the source. The calls were made as follows, unless noted: active = hit-call score of the fitted dose curve at least 0.9, where 1 is the maximum; inactive = score below 0.9.

Assays:
[1] = target: Nuclear respiratory factor 1 (Homo sapiens) (UniProt Q16656); test: ATG_NRF1_CIS: Attagene CIS-FACTORIAL HepG2 Assay for human Nuclear Respiratory Factor 1 (NRF1) Orphan Gene (AID 2282987); details: HepG2 NRF1 cis-element reporter, Attagene multiplex; actives raise or lower the signal
Sequence of Nuclear respiratory factor 1 (Homo sapiens) (Q16656 whole entry, looked up, the tested form may be a part): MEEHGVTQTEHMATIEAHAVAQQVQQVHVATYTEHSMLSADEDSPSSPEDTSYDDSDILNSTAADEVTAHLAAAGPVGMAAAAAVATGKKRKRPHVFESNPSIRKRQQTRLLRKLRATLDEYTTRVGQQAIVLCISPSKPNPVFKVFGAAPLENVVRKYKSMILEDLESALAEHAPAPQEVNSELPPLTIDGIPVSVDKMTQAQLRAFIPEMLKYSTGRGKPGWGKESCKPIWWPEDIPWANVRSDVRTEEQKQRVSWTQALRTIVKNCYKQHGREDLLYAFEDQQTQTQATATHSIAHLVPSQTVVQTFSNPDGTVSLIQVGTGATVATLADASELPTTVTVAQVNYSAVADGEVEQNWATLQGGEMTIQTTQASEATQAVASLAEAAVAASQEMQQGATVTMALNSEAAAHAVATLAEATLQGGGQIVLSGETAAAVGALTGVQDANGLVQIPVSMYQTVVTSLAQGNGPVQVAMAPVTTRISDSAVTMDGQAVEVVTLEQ
Summary of the method: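 Fluorescence intensity of labelled reporter cDNA fragments, resolved by capillary electrophoresis, served as readout for NRF1 cis-element activity. Transiently transfected HepG2 cells were dosed for 24 hours; activity in either direction was fitted against DMSO negative control.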

[2] = ATG_NFI_CIS: Attagene CIS-FACTORIAL HepG2 Assay for human Nuclear Factor I (NFI) (AID 2282989); details: HepG2 cis-regulatory reporter, NFI response element transcription; actives raise or lower the signal
Summary of the method: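 Reporter transcription driven by endogenous transcription factors in HepG2 cells; 24 h treatment. Quantitation by labelled RT-PCR fragments on capillary electrophoresis, gain- or loss-of-signal relative to DMSO.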

[3] = target: Myc proto-oncogene protein (Homo sapiens) (UniProt P01106); test: ATG_Myc_CIS: Attagene CIS-FACTORIAL HepG2 Assay for human Myelocytomatosis (Myc) Proto-Oncogene Transcription Factor (AID 2282990); details: HepG2, Attagene cis-reporter transcription factor activity; actives raise or lower the signal
Sequence of Myc proto-oncogene protein (Homo sapiens) (P01106 whole entry, looked up): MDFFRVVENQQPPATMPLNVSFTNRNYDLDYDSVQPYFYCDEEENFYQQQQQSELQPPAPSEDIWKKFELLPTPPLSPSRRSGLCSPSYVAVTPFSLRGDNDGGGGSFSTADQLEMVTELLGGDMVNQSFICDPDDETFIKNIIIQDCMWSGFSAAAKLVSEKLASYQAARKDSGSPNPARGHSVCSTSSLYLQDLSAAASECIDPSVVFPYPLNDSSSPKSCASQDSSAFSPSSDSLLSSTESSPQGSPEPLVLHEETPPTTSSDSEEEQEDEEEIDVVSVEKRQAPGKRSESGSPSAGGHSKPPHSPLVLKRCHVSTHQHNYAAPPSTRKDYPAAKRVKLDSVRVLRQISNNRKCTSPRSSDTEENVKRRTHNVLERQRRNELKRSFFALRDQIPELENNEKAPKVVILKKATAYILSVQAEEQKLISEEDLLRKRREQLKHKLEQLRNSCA
Summary of the method: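 Transiently transfected HepG2 cells bearing cis-promoter reporter units for endogenous transcription factors; 24 h exposure. Reporter mRNA measured by RT-PCR, 6-FAM primer extension, HpaI cut and capillary electrophoresis; bidirectional fit relative to DMSO.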

[4] = ATG_NRF2_ARE_CIS: Attagene CIS-FACTORIAL HepG2 Assay for human Nuclear Factor Erythroid 2 Related Factor 2 (NFR2) response to Antioxidant Response Elements (ARE) (AID 2282992); details: HepG2 Attagene ARE/NRF2 reporter, transcription factor activity; actives raise or lower the signal;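 as to AC50: reporter mRNA level measured by RT-PCR and capillary electrophoresis fluorescence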
Summary of the method: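 Readout: reporter mRNA quantified by RT-PCR plus FAM-labelled primer extension, HpaI digestion and capillary electrophoresis, 24 h after dosing transfected HepG2 cells. Gain or loss of signal is fitted bidirectionally against DMSO baseline.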

[5] = ATG_Oct_MLP_CIS: Attagene CIS-FACTORIAL HepG2 Assay for human Octamer-Binding Transcription Factor (Oct) (AID 2282993); details: HepG2 Attagene cis-factorial Oct reporter, mRNA; actives raise or lower the signal
Summary of the method: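 Transfected HepG2 cells, 24 h treatment. Reporter mRNA quantified by RT-PCR–capillary electrophoresis; bidirectional fitting against DMSO.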

[6] = target: Cellular tumor antigen p53 (Homo sapiens) (UniProt P04637); test: ATG_p53_CIS: Attagene CIS-FACTORIAL HepG2 Assay for human p53 Transcription Factor (AID 2282994); details: HepG2 p53 cis-element reporter, Attagene mRNA; actives raise or lower the signal
Sequence of Cellular tumor antigen p53 (Homo sapiens) (P04637 whole entry, looked up): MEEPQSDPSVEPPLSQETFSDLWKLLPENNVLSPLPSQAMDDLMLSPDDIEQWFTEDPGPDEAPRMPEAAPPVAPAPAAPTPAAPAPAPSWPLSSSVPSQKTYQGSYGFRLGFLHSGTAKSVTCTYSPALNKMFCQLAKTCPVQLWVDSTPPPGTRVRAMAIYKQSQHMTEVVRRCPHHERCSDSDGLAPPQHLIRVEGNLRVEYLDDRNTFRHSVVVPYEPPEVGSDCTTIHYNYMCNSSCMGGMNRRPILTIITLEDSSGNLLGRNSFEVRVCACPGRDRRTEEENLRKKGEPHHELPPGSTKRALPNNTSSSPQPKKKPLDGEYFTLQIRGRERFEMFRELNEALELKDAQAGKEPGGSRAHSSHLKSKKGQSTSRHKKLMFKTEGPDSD
Summary of the method: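 Read-out: reporter mRNA by RT-PCR plus capillary electrophoresis with fluorescence detection. Human HepG2 liver cells carried transfected multi-reporter cis-element constructs, dosed 24 h. Gain or loss of signal fitted bidirectionally against DMSO control.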

[7] = target: human Peroxisome Proliferator-activated Receptor alpha (PPARa), PPARA (gene 5465) (UniProt Q07869); test: ATG_PPARa_TRANS: Attagene TRANS-FACTORIAL HepG2 Assay for human Peroxisome Proliferator-activated Receptor alpha (PPARa) (AID 2283001; active = hit-call score of the fitted dose curve at least 0.9, where 1 is the maximum)
Sequence of human Peroxisome Proliferator-activated Receptor alpha (PPARa), PPARA (gene 5465) (Q07869 whole entry, looked up): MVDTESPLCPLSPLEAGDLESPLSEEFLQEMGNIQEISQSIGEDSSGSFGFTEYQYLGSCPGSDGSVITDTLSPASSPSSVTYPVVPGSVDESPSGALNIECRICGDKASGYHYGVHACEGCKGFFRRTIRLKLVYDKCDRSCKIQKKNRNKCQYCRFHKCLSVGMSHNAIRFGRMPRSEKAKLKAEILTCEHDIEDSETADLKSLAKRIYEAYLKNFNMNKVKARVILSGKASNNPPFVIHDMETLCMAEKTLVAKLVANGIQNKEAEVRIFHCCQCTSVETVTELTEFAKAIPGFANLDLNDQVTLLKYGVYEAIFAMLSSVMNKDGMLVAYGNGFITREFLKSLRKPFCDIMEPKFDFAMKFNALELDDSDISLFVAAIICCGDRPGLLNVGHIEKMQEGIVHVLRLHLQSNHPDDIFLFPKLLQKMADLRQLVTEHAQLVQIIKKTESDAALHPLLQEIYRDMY
Summary of the method: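 HepG2, transient MRTU transfection, 24 h treatment. RT-PCR → FAM labelling → capillary electrophoresis. Fit vs DMSO, positive direction.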

[8] = target: human Retinoic Acid Receptor beta (RARb), RARB (gene 5915) (UniProt P10826); test: ATG_RARb_TRANS: Attagene TRANS-FACTORIAL HepG2 Assay for human Retinoic Acid Receptor beta (AID 2283004; active = hit-call score of the fitted dose curve at least 0.9, where 1 is the maximum)
Sequence of human Retinoic Acid Receptor beta (RARb), RARB (gene 5915) (P10826 whole entry, looked up, the tested form may be a part): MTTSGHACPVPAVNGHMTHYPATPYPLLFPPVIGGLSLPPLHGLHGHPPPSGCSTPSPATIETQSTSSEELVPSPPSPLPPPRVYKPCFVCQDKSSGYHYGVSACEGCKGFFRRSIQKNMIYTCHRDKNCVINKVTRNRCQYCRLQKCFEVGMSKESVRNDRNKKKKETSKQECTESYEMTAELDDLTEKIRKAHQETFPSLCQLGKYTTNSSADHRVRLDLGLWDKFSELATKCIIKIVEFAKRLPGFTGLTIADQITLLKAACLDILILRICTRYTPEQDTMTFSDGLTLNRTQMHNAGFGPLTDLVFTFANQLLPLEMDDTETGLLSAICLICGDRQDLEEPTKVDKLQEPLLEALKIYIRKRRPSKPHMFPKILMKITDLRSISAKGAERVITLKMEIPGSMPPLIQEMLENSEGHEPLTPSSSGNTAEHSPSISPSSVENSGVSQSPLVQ
Summary of the method: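 HepG2 cells were transiently transfected with GAL4-UAS reporter units that report activity of exogenous chimeric NR-Gal4 proteins, then exposed to compound for 24 h. Reporter mRNA was quantified by RT-PCR with capillary electrophoresis fluorescence, as gain of signal over DMSO.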

[9] = target: Retinoic acid receptor alpha (Homo sapiens) (UniProt P10276); test: ATG_RARa_TRANS: Attagene TRANS-FACTORIAL HepG2 Assay for human Retinoic Acid Receptor alpha (RARa) (AID 2283005; active = hit-call score of the fitted dose curve at least 0.9, where 1 is the maximum;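 as to AC50: potency for increased reporter signal meaning RARa activation over DMSO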)
Sequence of Retinoic acid receptor alpha (Homo sapiens) (P10276 whole entry, looked up, the tested form may be a part): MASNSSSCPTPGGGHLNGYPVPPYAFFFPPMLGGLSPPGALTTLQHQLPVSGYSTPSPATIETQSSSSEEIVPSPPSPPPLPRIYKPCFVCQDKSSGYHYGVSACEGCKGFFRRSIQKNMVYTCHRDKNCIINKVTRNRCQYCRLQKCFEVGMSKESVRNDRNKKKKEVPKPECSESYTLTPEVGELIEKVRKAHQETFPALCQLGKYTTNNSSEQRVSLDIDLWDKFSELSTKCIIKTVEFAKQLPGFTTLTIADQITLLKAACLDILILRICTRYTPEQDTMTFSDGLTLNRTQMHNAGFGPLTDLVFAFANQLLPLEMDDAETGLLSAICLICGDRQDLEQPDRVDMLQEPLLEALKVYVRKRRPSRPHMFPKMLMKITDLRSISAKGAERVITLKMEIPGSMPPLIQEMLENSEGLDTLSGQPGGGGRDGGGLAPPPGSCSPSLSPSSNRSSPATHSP
Summary of the method: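 HepG2 transiently transfected with multiplex GAL4-UAS reporter units including a human RARa–GAL4 chimera; 24 h compound exposure. Reporter mRNA quantified by RT-PCR, 6-FAM labeling and capillary electrophoresis; gain of signal versus DMSO.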

[10] = target: Peroxisome proliferator-activated receptor gamma (Homo sapiens) (UniProt P37231); test: ATG_PPARg_TRANS: Attagene TRANS-FACTORIAL HepG2 Assay for human Peroxisome Proliferator-activated Receptor-gamma (PPARg) (AID 2283007; active = hit-call score of the fitted dose curve at least 0.9, where 1 is the maximum)
Sequence of Peroxisome proliferator-activated receptor gamma (Homo sapiens) (P37231 whole entry, looked up, the tested form may be a part): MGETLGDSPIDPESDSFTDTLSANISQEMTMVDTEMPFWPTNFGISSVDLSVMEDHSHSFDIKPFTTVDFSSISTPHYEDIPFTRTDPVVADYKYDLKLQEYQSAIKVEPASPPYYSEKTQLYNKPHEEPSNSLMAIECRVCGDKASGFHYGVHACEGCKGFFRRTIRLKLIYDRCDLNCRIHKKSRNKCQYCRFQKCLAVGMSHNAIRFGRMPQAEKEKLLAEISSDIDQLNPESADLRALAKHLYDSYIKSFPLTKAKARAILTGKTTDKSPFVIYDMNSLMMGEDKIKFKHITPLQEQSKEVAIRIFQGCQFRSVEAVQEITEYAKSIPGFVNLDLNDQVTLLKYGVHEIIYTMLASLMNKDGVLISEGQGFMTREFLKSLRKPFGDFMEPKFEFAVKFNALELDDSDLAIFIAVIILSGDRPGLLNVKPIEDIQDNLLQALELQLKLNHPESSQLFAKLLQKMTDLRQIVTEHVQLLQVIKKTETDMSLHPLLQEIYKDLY
Summary of the method: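 A TRANS-format multiplexed reporter assay measures activity of an exogenous chimeric NR-Gal4 protein in HepG2 cells. After 24 h of chemical exposure, reporter transcripts are amplified, fluorescently labelled and sized by capillary electrophoresis, with gain of signal scored against DMSO.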

[11] = target: Nuclear receptor subfamily 1 group I member 2 (Homo sapiens) (UniProt O75469); test: ATG_PXR_TRANS: Attagene TRANS-FACTORIAL HepG2 Assay for human Pregnane X Receptor (PXR) (AID 2283008; active = hit-call score of the fitted dose curve at least 0.9, where 1 is the maximum)
Sequence of Nuclear receptor subfamily 1 group I member 2 (Homo sapiens) (O75469 whole entry, looked up, the tested form may be a part): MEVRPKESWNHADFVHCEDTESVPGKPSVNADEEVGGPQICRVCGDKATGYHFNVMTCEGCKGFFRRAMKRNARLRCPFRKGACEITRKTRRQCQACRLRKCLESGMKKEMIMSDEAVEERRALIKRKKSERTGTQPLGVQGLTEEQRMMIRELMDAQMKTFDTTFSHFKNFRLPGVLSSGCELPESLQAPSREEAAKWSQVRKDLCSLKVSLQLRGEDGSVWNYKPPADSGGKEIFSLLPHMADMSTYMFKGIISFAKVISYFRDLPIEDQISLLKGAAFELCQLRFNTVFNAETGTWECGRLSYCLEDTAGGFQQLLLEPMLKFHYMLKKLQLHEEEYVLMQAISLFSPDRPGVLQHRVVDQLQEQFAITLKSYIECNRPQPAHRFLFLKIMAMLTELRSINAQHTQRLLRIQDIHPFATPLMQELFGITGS
Summary of the method: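 Trans-factorial format: exogenous NR-Gal4 fusion activity, not endogenous factor, in transfected human HepG2 liver cells. After 24 h dosing, RNA isolated, reverse-transcribed, amplified and resolved by capillary electrophoresis; induction scored versus DMSO.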

[12] = target: human Retinoic Acid Receptor gamma (RARg), RARG (gene 5916) (UniProt P13631); test: ATG_RARg_TRANS: Attagene TRANS-FACTORIAL HepG2 Assay for human Retinoic Acid Receptor gamma (RARg) (AID 2283009; active = hit-call score of the fitted dose curve at least 0.9, where 1 is the maximum)
Sequence of human Retinoic Acid Receptor gamma (RARg), RARG (gene 5916) (P13631 whole entry, looked up, the tested form may be a part): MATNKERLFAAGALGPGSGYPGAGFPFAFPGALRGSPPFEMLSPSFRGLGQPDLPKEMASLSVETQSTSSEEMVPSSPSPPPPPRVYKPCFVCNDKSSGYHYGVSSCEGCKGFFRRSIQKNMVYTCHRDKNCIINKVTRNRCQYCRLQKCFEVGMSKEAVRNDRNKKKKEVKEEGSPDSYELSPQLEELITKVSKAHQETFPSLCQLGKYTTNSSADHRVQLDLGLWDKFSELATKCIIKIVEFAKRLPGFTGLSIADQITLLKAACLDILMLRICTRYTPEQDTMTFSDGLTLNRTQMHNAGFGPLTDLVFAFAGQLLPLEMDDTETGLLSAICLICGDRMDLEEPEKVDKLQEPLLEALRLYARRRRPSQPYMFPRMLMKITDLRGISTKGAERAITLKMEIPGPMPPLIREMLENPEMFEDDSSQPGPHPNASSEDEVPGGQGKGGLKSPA
Summary of the method: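 Transactivation of exogenous RARg-Gal4 fusion measured as reporter transcript induction after 24 h in transfected HepG2 cells. RNA reverse-transcribed, amplified, fluorescently labeled and resolved by capillary electrophoresis; increase relative to DMSO.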

[13] = ATG_NF_kB_CIS: Attagene CIS-FACTORIAL HepG2 Assay for human Nuclear Factor Kappa B (NF-kB) (AID 2282991); details: HepG2 Attagene cis-factorial NF-kB reporter mRNA; actives raise or lower the signal
Summary of the method: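 Endogenous transcription factor activity in HepG2 was captured via cis-regulated reporter constructs; after 24 h dosing, reporter mRNA was reverse-transcribed, amplified, fluorescently labelled and sized by capillary electrophoresis, with activity fitted bidirectionally relative to DMSO.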

[14] = target: human Peroxisome Proliferator-activated Receptor delta (PPARd), PPARD (gene 5467) (UniProt Q03181); test: ATG_PPARd_TRANS: Attagene TRANS-FACTORIAL HepG2 Assay for human Peroxisome Proliferator-activated Receptor delta (PPARd) (AID 2283002; active = hit-call score of the fitted dose curve at least 0.9, where 1 is the maximum)
Sequence of human Peroxisome Proliferator-activated Receptor delta (PPARd), PPARD (gene 5467) (Q03181 whole entry, looked up, the tested form may be a part): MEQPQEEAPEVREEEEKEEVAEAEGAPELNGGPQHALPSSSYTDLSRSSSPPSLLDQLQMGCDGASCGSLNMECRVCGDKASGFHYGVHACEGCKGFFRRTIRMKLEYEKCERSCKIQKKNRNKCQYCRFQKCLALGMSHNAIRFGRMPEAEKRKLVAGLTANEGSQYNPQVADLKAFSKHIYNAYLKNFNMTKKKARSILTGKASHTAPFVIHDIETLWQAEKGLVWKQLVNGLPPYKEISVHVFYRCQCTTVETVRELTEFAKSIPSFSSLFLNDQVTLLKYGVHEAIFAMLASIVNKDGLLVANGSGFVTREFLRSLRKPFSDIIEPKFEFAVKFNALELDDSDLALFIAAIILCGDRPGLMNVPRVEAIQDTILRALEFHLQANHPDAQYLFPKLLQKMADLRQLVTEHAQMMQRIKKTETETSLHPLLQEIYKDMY
Summary of the method: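 HepG2 cells transiently transfected with GAL4-UAS multiplexed reporter units driven by exogenous chimeric NR-GAL4 proteins; 24 h compound exposure. Reporter mRNA measured by RT-PCR, 6-FAM primer extension, HpaI digestion and capillary electrophoresis; gain of signal fitted relative to DMSO.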

[15] = BSK_3C_uPAR: BioMAP Diversity Plus: 3C Assay for Urokinase-type plasminogen activator receptor (uPAR) Biomarker Activity (AID 2282998); details: BioMAP 3C HUVEC, uPAR biomarker ELISA; actives raise or lower the signal
Summary of the method: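 Readout: ELISA for surface uPAR. System: human umbilical vein endothelial primary cells, 24 h after chemical exposure. Analysis: bidirectional fit, DMSO baseline.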

[16] = BSK_4H_Eotaxin3: BioMAP Diversity Plus: 4H Assay for Eotaxin 3 Biomarker Activity (AID 2283000); details: primary human endothelial cells (HUVEC); actives raise or lower the signal;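 also: CCL26 protein level quantified by ELISA in parallel with SRB cytotoxicity check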
Summary of the method: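 Eotaxin-3 (CCL26) levels were measured by ELISA in HUVEC primary cultures 24 h post-dosing. Gain or loss of signal was fitted in both directions, with DMSO serving as baseline and negative control.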

[17] = read-out: Intercellular Adhesion Molecule 1 (ICAM1), ICAM1 (gene 3383); test: BSK_3C_ICAM1: BioMAP Diversity Plus: 3C Assay for Intercellular Adhesion Molecule 1 (ICAM1) Biomarker Activity (AID 2283003); details: primary human endothelial cells (HUVEC); actives raise or lower the signal
Summary of the method: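 ELISA readout of ICAM1 in human umbilical vein endothelial cells in the 3C system, taken 24 h post-dose. Gain or loss of signal versus DMSO was fitted in both directions, with SRB total-protein staining run in parallel.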

[18] = BSK_3C_Proliferation: Cell Proliferation Assessment in the BioMAP Diversity Plus: 3C Assay (AID 2283006); details: primary human endothelial cells (HUVEC)
Summary of the method: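 Proliferation as total protein: sulforhodamine B (0.1%) stain of TCA-fixed subconfluent human umbilical vein endothelial cells, absorbance 560 nm, 48 h after dosing. Activity fitted in both directions against DMSO baseline.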

[19] = BSK_3C_VCAM1: BioMAP Diversity Plus: 3C Assay for Vascular cell adhesion molecule 1 (VCAM1) Biomarker Activity (AID 2282999); details: BioMAP 3C HUVEC, VCAM1 ELISA, cytokine-stimulated; actives raise or lower the signal
Summary of the method: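 HUVEC primary cells, 24 h compound exposure; VCAM-1 by ELISA; gain/loss of signal fitted bidirectionally vs DMSO baseline.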

[20] = BSK_3C_TissueFactor: BioMAP Diversity Plus: 3C Assay for Tissue Factor Biomarker Activity (AID 2282997); details: BioMAP 3C HUVEC, tissue factor biomarker readout; actives raise or lower the signal
Summary of the method: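 Tissue Factor measured by ELISA, 24 h after treatment of primary HUVEC in the BioMAP 3C setting.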

Measured: AC50

Nc1cc(Cl)c(N)c(Cl)c1
inactive: [1] | [2] | [3] | [5] | [6] | [7] | [12]
active: [4] 9.89 µM | [8] 26.5 µM | [9] 43 µM | [10] 38.7 µM | [11] 19.8 µM

CC(C)=CCCC(C)CCOC(=O)C(C)C (configuration not stated)
inactive: [1] | [2] | [3] | [13] | [4] | [6] | [7] | [14] | [10] | [11]

FC1CC(F)(F)C(F)(F)C1(F)F (configuration not stated)
inactive: [1] | [2] | [3] | [13] | [4] | [15] | [16] | [7] | [17] | [8] | [9] | [18] | [10]

OCCCC(F)(F)C(F)(F)C(F)(F)F
inactive: [1] | [2] | [3] | [13] | [4] | [15] | [19] | [16] | [7] | [14] | [17] | [10] | [11] | [12]

Cc1ccc(S(=O)(=O)NCl)cc1
inactive: [1] | [2] | [3] | [4] | [6] | [7] | [14] | [10] | [11]

CCN(Cc1cccc(S(=O)(=O)O)c1)c1ccc(C(=C2C=CC(=[N+](CC)Cc3cccc(S(=O)(=O)O)c3)C=C2)c2ccc(O)cc2S(=O)(=O)[O-])cc1
inactive: [1] | [2] | [3] | [13] | [4] | [7] | [14] | [10] | [11]

O=S(=O)(O)c1ccc2ccccc2c1
active: [11] 21 µM
inactive: [1] | [2] | [3] | [13] | [4] | [6] | [7] | [14] | [10] | [11]

FC(F)(F)C(F)(F)C(F)(F)C(F)(F)C(F)(F)C(F)(F)C(F)(F)C(F)(F)F
inactive: [1] | [2] | [3] | [13] | [4] | [15] | [19] | [16] | [7] | [14] | [17] | [9] | [18] | [10] | [11] | [12]

CC(C)OC(=O)c1ccccc1C(=O)OC(C)C
active: [10] 100 µM | [11] 5.74 µM
inactive: [1] | [2] | [3] | [13] | [4] | [8] | [9] | [12]

CCC(=O)OCCc1ccccc1
inactive: [1] | [2] | [3] | [13] | [4] | [11]

O=C(O)C(F)(F)C(F)(F)C(F)(F)F
inactive: [1] | [2] | [3] | [13] | [4] | [15] | [16] | [7] | [14] | [17] | [18] | [10] | [11]

c1ccc(-c2ccccc2-c2ccccc2)cc1
inactive: [1] | [3] | [13] | [6] | [14] | [10]
active: [2] 100 µM | [4] 32.9 µM | [11] 27 µM

OCC(F)(F)C(F)(F)C(F)(F)C(F)(F)C(F)(F)C(F)(F)F
inactive: [1] | [2] | [3] | [13] | [20] | [15] | [16] | [7] | [17] | [9] | [11]
active: [4] 225 µM | [17] 46.4 µM
